# Data as given in PubChem BioAssay.
# Several values for one entry are separate records, joined by “and”; a condition that tells them apart may be missing. Identical values can stand only once. Activity calls are given as the source filed them.
# Assays:
# [1] = E. coli DRC41 culture turbidity changes, primary screen, E. coli filamentation inducer project, strain DRC41, OD650, 48 h (AID 1152);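 further: E. coli MC1000 strain DRC41 lacking acrAB efflux pump and sulA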; conditions: E. coli DRC41 (acrAB sulA), higher = more signal, called active from +8 up or from −8 down
# [2] = small-molecule binders of probe aLefty1, primary screen, biochemical, small-molecule microarray, 635/667 nm fluorescence (AID 1153); conditions: higher = more signal;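 further: score merges spot fluorescence with signal-to-noise ratio from the scanned slide images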
# [3] = PSAC antagonists in infected red cells, primary screen, cell-based, P. falciparum Indochina, OD700, 1 h (AID 1154); conditions: P. falciparum Indochina infected RBC osmotic lysis, higher = more signal, called active from +8 up or from −8 down
# [4] = PSAC antagonists in infected red cells, primary screen, cell-based, P. falciparum Indochina, OD700, 2 h (AID 1155);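 further: lysis reports solute entry through the parasite surface anion channel PSAC; channel blockers reduce lysis of infected cells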; conditions: P. falciparum Indochina infected erythrocytes, osmotic lysis OD700; higher = more signal, called active from +8 up or from −8 down
# [5] = osmotic lysis modulators in infected erythrocytes, primary screen, PSAC antagonist project, cell-based, P. falciparum Indochina, OD700, 3 h (AID 1156); conditions: higher = more signal, called active from +8 up or from −8 down
# [6] = PSAC antagonists in infected red cells, primary screen, cell-based, P. falciparum Indochina, OD700, 18 h (AID 1157); conditions: P. falciparum Indochina infected erythrocytes, osmotic lysis OD700, 18 h; higher = more signal, called active from +8 up or from −8 down
# [7] = modulators of S6 phosphorylation in cells, primary screen, cell-based, A549, cytoblot, luminescence, serum-stimulated (AID 1158); conditions: A549 phospho-S6 cytoblot, 5 h, higher = more signal;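 further: serum-stimulated A549 lung adenocarcinoma cells; signal is phosphorylated S6 detected by cytoblot immunostaining with HRP secondary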
# [8] = target: NADPH oxidase 2 (Homo sapiens) (UniProt P04839); assay: NOX2-dependent H2O2 signal modulators, primary screen, NOX inhibitor project, cell-based, HEK293-NOX2, PMA-stimulated, Amplex Red fluorescence (AID 1159); conditions: 45 min, higher = more signal, called active from +8 up or from −8 down; further: test concentration not given here
# [9] = target: NADPH oxidase 4 (Homo sapiens) (UniProt Q9NPH5); assay: NOX4-dependent H2O2 signal modulators, primary screen, NOX inhibitor project, cell-based, HEK293-NOX4, tetracycline-induced, Amplex Red fluorescence (AID 1160); conditions: 45 min, higher = more signal, called active from +8 up or from −8 down
# [10] = target: NADPH oxidase 5 (Homo sapiens) (UniProt Q96PH1); assay: NOX5-dependent H2O2 signal modulators, primary screen, NOX inhibitor project, cell-based, HEK293-NOX5, Amplex Red fluorescence (AID 1161); conditions: HEK293-NOX5, ionomycin, 45 min, higher = more signal
# [11] = A549 cell viability effects, profiling panel, calcein-AM fluorescence, 48 h, basal (AID 1162); conditions: higher = more signal; further: test concentration not given here
# [12] = adipocyte viability effects, profiling panel, cell-based, 3T3-L1 adipocytes, calcein-AM fluorescence, 48 h, basal (AID 1163); conditions: 3T3-L1 adipocytes viability, higher = more signal; further: test concentration not given here
# [13] = HepG2 cell viability effects, profiling panel, calcein-AM fluorescence, 48 h, basal (AID 1164); conditions: higher = more signal; further: test concentration not given here
# [14] = MM1S cell viability effects, profiling panel, calcein-AM fluorescence, 48 h, basal (AID 1165); conditions: higher = more signal;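 further: viability of MM1S multiple myeloma cells under basal unstimulated conditions; test concentration not given here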
# [15] = basal RPMI8226 viability, no added stimulus, profiling panel, cell-based, calcein-AM fluorescence, 48 h, PK04 Diversity Set (AID 1166); conditions: RPMI8226 myeloma viability, higher = more signal;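 further: cells grown under basal conditions without added stimulus; test concentration not given here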
# [16] = basal HepG2 mitochondrial membrane potential changes, profiling panel, cell-based, JC-1 fluorescence, 24 h, 100 nL compound (AID 1167); conditions: higher = more signal; further: test concentration not given here
# [17] = basal 3T3-L1 adipocyte mitochondrial potential changes, profiling panel, cell-based, JC-1 fluorescence, 3T3-L1 adipocytes, 24 h, 100 nL compound (AID 1168); conditions: JC-1 mitochondrial fluorescence, higher = more signal, called active from +8 up or from −8 down; further: test concentration not given here
# [18] = basal RPMI8226 mitochondrial membrane potential changes, profiling panel, cell-based, JC-1 fluorescence, 24 h, 100 nL compound (AID 1169); conditions: RPMI8226 myeloma, JC-1 mitochondrial potential fluorescence, higher = more signal; further: test concentration not given here
# [19] = basal MM1S mitochondrial membrane potential changes, profiling panel, cell-based, JC-1 fluorescence, 24 h, 100 nL compound (AID 1170); conditions: higher = more signal; further: test concentration not given here
# [20] = A549 lung cancer cell viability effects, profiling panel, resazurin fluorescence, 24 h, PK04 Diversity Set (AID 1171); conditions: higher = more signal, called active from +8 up or from −8 down; further: test concentration not given here
# Chain of NADPH oxidase 5 (Homo sapiens) (Q96PH1 whole entry, looked up): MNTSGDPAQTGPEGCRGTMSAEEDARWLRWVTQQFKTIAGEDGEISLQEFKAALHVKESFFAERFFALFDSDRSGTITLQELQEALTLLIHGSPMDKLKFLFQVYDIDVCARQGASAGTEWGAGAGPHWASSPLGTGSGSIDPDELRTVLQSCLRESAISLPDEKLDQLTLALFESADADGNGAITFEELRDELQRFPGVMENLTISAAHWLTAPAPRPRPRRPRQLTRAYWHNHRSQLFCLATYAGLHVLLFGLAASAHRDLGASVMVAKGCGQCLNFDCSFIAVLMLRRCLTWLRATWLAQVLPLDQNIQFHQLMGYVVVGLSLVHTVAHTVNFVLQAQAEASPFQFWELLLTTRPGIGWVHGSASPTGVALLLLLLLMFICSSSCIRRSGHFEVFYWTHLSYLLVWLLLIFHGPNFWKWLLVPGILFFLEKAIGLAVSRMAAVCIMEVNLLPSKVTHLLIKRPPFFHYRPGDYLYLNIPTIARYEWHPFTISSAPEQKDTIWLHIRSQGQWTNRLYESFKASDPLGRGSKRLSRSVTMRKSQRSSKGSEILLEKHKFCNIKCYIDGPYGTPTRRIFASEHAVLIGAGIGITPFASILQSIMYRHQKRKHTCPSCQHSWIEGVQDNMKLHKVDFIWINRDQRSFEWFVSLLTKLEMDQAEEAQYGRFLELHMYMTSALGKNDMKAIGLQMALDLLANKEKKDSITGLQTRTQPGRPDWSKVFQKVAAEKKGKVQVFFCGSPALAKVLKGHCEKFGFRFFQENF
# Chain of NADPH oxidase 4 (Homo sapiens) (Q9NPH5 whole entry, looked up): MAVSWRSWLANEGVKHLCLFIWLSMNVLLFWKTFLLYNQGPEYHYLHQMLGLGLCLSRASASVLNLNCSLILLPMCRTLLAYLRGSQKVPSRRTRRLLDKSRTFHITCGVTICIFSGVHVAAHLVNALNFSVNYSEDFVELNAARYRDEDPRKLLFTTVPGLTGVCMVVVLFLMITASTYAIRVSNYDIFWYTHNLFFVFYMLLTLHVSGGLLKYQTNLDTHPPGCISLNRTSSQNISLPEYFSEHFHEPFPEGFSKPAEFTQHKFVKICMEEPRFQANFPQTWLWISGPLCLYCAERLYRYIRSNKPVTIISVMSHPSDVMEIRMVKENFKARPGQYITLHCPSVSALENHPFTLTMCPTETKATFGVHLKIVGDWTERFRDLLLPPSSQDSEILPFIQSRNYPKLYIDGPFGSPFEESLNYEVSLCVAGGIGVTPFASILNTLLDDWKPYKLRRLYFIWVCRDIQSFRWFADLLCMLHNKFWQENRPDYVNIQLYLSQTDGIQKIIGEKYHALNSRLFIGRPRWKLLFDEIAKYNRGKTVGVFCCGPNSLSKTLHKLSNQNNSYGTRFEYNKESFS
# Chain of NADPH oxidase 2 (Homo sapiens) (P04839 whole entry, looked up): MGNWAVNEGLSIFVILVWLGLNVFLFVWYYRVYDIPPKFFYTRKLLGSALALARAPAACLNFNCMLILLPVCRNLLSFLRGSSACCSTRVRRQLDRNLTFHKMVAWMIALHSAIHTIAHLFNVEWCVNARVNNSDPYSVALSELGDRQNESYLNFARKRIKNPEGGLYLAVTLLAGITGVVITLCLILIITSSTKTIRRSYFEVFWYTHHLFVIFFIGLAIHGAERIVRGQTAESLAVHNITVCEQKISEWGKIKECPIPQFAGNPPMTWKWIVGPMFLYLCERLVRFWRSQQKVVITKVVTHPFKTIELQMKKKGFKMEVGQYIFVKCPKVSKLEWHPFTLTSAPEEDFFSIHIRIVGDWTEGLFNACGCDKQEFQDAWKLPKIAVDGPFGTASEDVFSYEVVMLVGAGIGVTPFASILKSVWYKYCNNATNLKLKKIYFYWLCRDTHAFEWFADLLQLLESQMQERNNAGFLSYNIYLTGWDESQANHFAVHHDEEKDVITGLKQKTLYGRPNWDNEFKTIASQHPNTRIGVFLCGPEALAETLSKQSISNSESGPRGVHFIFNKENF
SMILES,z-score [1],composite z-score [2],z-score [3],z-score [4],z-score [5],z-score [6],z-score [7],z-score [8],z-score [9],z-score [10],z-score [11],z-score [12],z-score [13],z-score [14],z-score [15],z-score [16],z-score [17],z-score [18],z-score [19],z-score [20]
C=CCN(CCCC)C(=O)C1N(c2ccc(CCO)cc2)C(=O)C2C(C(=O)O)C3C=CC21O3 (stereo not given),0.516 (inactive) and 1.32 (inactive),-0.103 and 0.778,-0.245 (inactive) and 0.903 (inactive),-0.186 (inactive) and -0.13 (inactive),-0.874 (inactive) and -0.244 (inactive),0.113 (inactive) and -0.183 (inactive),0.799 and -0.202,-0.212 (inactive) and 1.49 (inactive),0.0383 (inactive) and -1.09 (inactive),-0.437 and 0.534,-0.635 and 0.444,0.79 and 0.378,-0.97 and -0.116,0.853 and 1.11,-0.0527 and 0.0382,-0.63 and 0.869,-0.915 (inactive) and 1.18 (inactive),0.16 and 0.0627,0.748 and 1.93,-0.223 (inactive) and -0.442 (inactive)
C=CCN(CCCCC)C(=O)C1N(c2c(Cl)cccc2CO)C(=O)C2C(C(=O)O)C3C=CC21O3 (stereo not given),-0.281 (inactive) and -0.118 (inactive),-0.313 and 0.0547,1.02 (inactive) and 0.766 (inactive),0.078 (inactive) and 0.573 (inactive),0.418 (inactive) and 0.0852 (inactive),0.188 (inactive) and -0.058 (inactive),0.0308 and 0.765,0.871 (inactive) and 0.757 (inactive),-1.02 (inactive) and -1.22 (inactive),-0.554 and -0.2,0.91 and 0.677,1.58 and 0.498,-0.841 and -0.469,1 and 0.892,-1.09,-0.828 and -1.37,-0.438 (inactive) and -0.55 (inactive),0.0653 and 0.469,0.223 and 1.03,-1.5 (inactive) and -1.33 (inactive)
CON(C)C(=O)c1nnc2c3ccccc3n(S(=O)(=O)c3ccc(C)cc3)c2n1,-0.162 (inactive) and 0.162 (inactive),-0.262 and -0.368,1.21 (inactive) and 2.08 (inactive),0.0579 (inactive) and 0.454 (inactive),-0.212 (inactive) and 0.184 (inactive),-0.096 (inactive) and 0.149 (inactive),-0.375 and 0.313,0.442 (inactive) and -1.24 (inactive),0.882 (inactive) and 0.0607 (inactive),0.436 and 0.278,0.318 and 1.25,0.495 and -0.447,-1.33 and -0.298,0.14 and 0.0315,0.496 and -0.588,-1.61 and -1.52,-0.301 (inactive) and -0.0202 (inactive),0.218 and 0.4,-0.436 and -0.72,0.617 (inactive) and -0.146 (inactive)
COCn1c2ccccc2c2nnc(C(C)=O)nc21,-1.46 (inactive) and -0.426 (inactive),-0.103 and -0.0111,1.91 (inactive) and 0.558 (inactive),-0.781 (inactive) and -1.09 (inactive),0.68 (inactive) and 1.07 (inactive),-1.28 (inactive) and -1.44 (inactive),2.52 and 1.53,-0.424 (inactive) and -0.738 (inactive),-0.773 (inactive) and -0.0619 (inactive),-2.97 and -3.35,-0.337 and -0.197,0.745 and 0.622,-0.786 and -0.47,-0.32 and -0.151,-2.16 and -1.74,-2.92 and -0.761,0.0492 (inactive) and 0.883 (inactive),-0.79 and -0.473,-0.189 and -0.639,-0.181 (inactive) and -0.856 (inactive)
C=CCN(C(=O)C1N(CCOCCO)C(=O)C2C(C(=O)O)C3C=CC21O3)c1ccc(OC)cc1 (stereo not given),0.168 (inactive) and 0.839 (inactive),-0.262 and -0.243,-0.586 (inactive) and -1.15 (inactive),0.0933 (inactive) and -0.0778 (inactive),-1.1 (inactive) and -0.285 (inactive),-0.0612 (inactive) and -0.161 (inactive),1.4 and -0.338,0.073 (inactive) and 0.856 (inactive),-0.509 (inactive) and -0.782 (inactive),0.624 and -0.275,-0.0891 and 0.163,-0.24 and 0.366,0.136 and 0.857,0.963 and -0.688,-0.25 and 0.0863,0.191 and -1.15,0.124 (inactive) and 1.32 (inactive),-0.0484 and 0.126,1.01 and 0.642,-0.237 (inactive) and 0.168 (inactive)
COC(=O)[C@H](C)NC(=O)CCC1CC(OC(=O)NCCc2ccc(F)cc2)CC2(CCCC(COC(=O)NCCCN3CCCC3=O)O2)O1 (stereo not given in full),-0.184 (inactive),-0.294,-0.798 (inactive),-0.744 (inactive),1.05 (inactive),0.298 (inactive),0.244,1.32 (inactive),0.113 (inactive),-0.0138,-0.48,1.06,-1.32,-0.901,-1.78,-0.197,0.0783 (inactive),-0.405,0.0394,0.209 (inactive)
C=CCN(C(=O)C1N(C(C)(C)CO)C(=O)C2C(C(=O)O)C3C=CC21O3)c1ccc(OC)cc1 (stereo not given),2.14 (inactive) and 0.776 (inactive),-0.0544 and -0.333,2.3 (inactive) and -0.0606 (inactive),-0.613 (inactive) and -0.0765 (inactive),-1.82 (inactive) and 0.228 (inactive),-0.646 (inactive) and -0.183 (inactive),0.228 and -0.0837,0.833 (inactive) and -0.0915 (inactive),-2.16 (inactive) and -2.56 (inactive),0.782 and -1.03,0.396 and 0.242,0.682 and -0.0179,-0.394 and -0.112,0.925 and 0.494,0.463 and 0.475,0.414 and 0.332,0.688 (inactive) and 0.702 (inactive),0.9 and -0.286,0.646 and 0.841,0.377 (inactive) and 0.109 (inactive)
C=CC[C@H](O)c1ccc(OCCO)cc1,-0.349 (inactive) and -0.895 (inactive),-0.017 and -0.491,0.965 (inactive) and 1.27 (inactive),0.396 (inactive) and -0.262 (inactive),-0.0706 (inactive) and -0.94 (inactive),0.475 (inactive) and 0.084 (inactive),0.263 and 0.368,-0.317 (inactive) and -0.425 (inactive),-0.103 (inactive) and 0.574 (inactive),0.811 and 0.51,-0.168 and -0.248,-0.219 and -0.258,-0.267 and 0.456,0.842 and -1.08,-0.252 and -0.209,-0.301 and -0.603,-0.315 (inactive) and 0.251 (inactive),-0.0607 and 0.117,0.319 and -0.662,-0.233 (inactive) and -0.884 (inactive)
Cc1ccc(S(=O)(=O)N[C@H]2COC(=O)[C@@H](Cc3ccccc3)NC(=O)[C@@H](C)COC(=O)CC=C[C@@H]2C)cc1,-0.193 (inactive) and 0.569 (inactive),-0.232 and -0.0645,0.649 (inactive) and 1.51 (inactive),0.237 (inactive) and 0.491 (inactive),0.377 (inactive) and 1.9 (inactive),0.252 (inactive) and 0.148 (inactive),0.0356 and 0.201,-0.34 (inactive) and 0.252 (inactive),-0.302 (inactive) and -0.127 (inactive),0.189 and 0.00698,0.671 and -0.545,-0.433 and 1.08,0.364 and -1.68,-1.13 and 1.05,-0.372 and -0.784,0.0571 and -0.176,-0.517 (inactive) and -0.812 (inactive),-0.259 and 0.107,0.242 and -1.28,0.0258 (inactive) and 0.392 (inactive)
CC(C)CCN1CCc2nc(-c3ccccc3)c3c(c2C1)CO[C@@H](C)C3,0.842 (inactive),0.173,0.253 (inactive),0.145 (inactive),-0.895 (inactive),0.0992 (inactive),-0.768,1.12 (inactive),0.461 (inactive),0.427,-0.0742,-0.626,1.15,-1.18,0.0677,0.361,-0.395 (inactive),-0.173,0.324,-0.191 (inactive)
CC(CO)N1C(=O)[C@@H]2C3C(=O)OCCC=C[C@H]3OC23C=CCN(Cn2nnc4ccccc42)C(=O)[C@@H]13 (stereo not given in full),0.326 (inactive) and -0.353 (inactive),-0.199 and 0.241,0.464 (inactive) and 3.04 (inactive),-0.0088 (inactive) and 0.83 (inactive),0.879 (inactive) and 0.711 (inactive),0.163 (inactive) and 0.114 (inactive),0.798 and 0.483,1.14 (inactive) and 1.44 (inactive),0.249 (inactive) and 0.774 (inactive),1.47 and 2.83,-0.515 and 0.432,-0.101 and 0.061,-0.562 and -0.713,0.922 and -0.0987,-0.28 and 0.0829,-1.01 and -0.375,-0.259 (inactive) and -1.12 (inactive),0.46 and -0.0108,0.198 and -0.363,-0.116 (inactive) and 0.785 (inactive)
CC(C)=NO[C@@H](C)c1cc(-c2c(C)cc(C)cc2C)no1,-2.27 (inactive),-0.278,0.944 (inactive),0.371 (inactive),1.37 (inactive),-1.23 (inactive),0.702,-0.639 (inactive),-1.28 (inactive),-1.13,-0.846,0.38,-0.242,-0.309,-0.416,-0.182,0.478 (inactive),-0.328,-0.39,0.0477 (inactive)
